# Pf growth 96h – Primary qHTS for delayed death inhibitors of the malarial parasite plastid, 96 hour incubation; P. falciparum luciferase reporter growth, 96 h; Potency, µM (titrated, usually from 28.7 µM), without a hit: at the top dose activity change, negative = inhibition, usual class: inhibitors; actives 6.9% (n = 320,000); note: % is set by controls: 0 for no effect and ±100 for the full control effect
#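 Readout is luminescence from an integrated firefly luciferase in P. falciparum. Red cells, 2% hematocrit and 0.05% parasitemia final, were cultured with compound through two parasite generations (96 hours) at 37 C, 5% CO2.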
# Pf growth 48h – Primary qHTS for delayed death inhibitors of the malarial parasite plastid, 48 hour incubation | P. falciparum luciferase growth in erythrocytes, 48 h | Potency, µM (titrated, usually from 28.7 µM), for inactives: at the top dose activity change, negative = inhibition, actives largely listed as inhibitors | actives 5.9% (n = 310,000) | AID 504832, 2011; note: % is set by controls: 0 for no effect and ±100 for the full control effect
#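 Here the parasites carry a stable luciferase gene and grow inside erythrocytes in Albumax-based RPMI medium with compound for one erythrocytic cycle. Activity is scored as loss of luminescent signal.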
# AMA1 RON2 block – qHTS for Inhibitors of AMA1-RON; Towards Development of Antimalarial Drug Lead: Primary Screen; AID 720542, 2013; AlphaScreen AMA1-biotinylated RON2 peptide binding; Plasmodium falciparum AMA1 (3D7) - RON2 peptide interaction; Potency, µM (highest dose often 58.2 µM), without a hit: at the highest dose activity change, negative = inhibition, most hits filed as inhibitors; actives 0.2% (n = 360,000);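 note: 0% = vehicle wells and -100% = peptide control; nearly all actives have a fitted effect of over 45% in size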
#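 AMA1 (3D7) with his tag at 25 nM final met compounds first, then biotinylated RON2 peptide at 25 nM; detection used donor plus acceptor beads, 10 µg/mL apiece, read by AlphaScreen after 30 min at room temperature.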
# SARS PLpro yeast – qHTS of Yeast-based Assay for SARS-CoV PLP; S. cerevisiae expressing SARS-CoV PLpro, growth rescue; Potency, µM (series often up to 32.9 µM), inactives show top-dose activity, positive = growth rescue, actives largely listed as activators; actives 0.19% (n = 330,000); AID 485353, 2010; calls by dose curve; note: 0% is about no effect; nearly all actives have a fitted effect of over 55% in size
# * marks the source's active call; other numbers are inactive results; ? = inconclusive; nt = not tested or not shown; ! = repeats disagree; [ ] = another dose, or the depositor's remark. In the library only some 9.4% were active in any assay of this set; here they are far more common. Unless noted, calls come from the whole dose curve; as a rule, active = well fitted curve in the direction sought with a large enough effect; inconclusive = small, poorly fitted or top-dose-only effect, or another doubt; inactive = no such curve, though single readings can be large; an effect the other way counts as inactive or inconclusive. Potency is the fitted concentration of half-maximal effect.
SMILES,Pf growth 96h,Pf growth 48h,AMA1 RON2 block,SARS PLpro yeast
CCOC(=O)C1=C[C@]2(CC)CCCN3CCc4c(n1c1ccccc41)[C@@H]32,3.7µM*,5.22µM*,-4.1%,0.9%
Cc1cc(/C=C(\C#N)C(=O)Nc2ccc(F)cc2)c(C)n1-c1ccc(N2CCOCC2)c([N+](=O)[O-])c1,nt,7.38µM*,-6.3%,2.1%
COc1ccc2cc(C(=O)C3CCCN(C(=O)c4cnccn4)C3)ccc2c1 (stereo not given),26.4%,17.0%,1.4%,-1.7%
CCCOc1ccc(/C=N/NC(=O)c2ccc3c(c2)OCO3)c(OCCC)c1,?,5.86µM*,0.0%,1.3%
Cc1cc(C(=O)Oc2cccnc2)ccc1[N+](=O)[O-],3.7µM*,5.2%,-16.7%,1.0%
COc1ccc([N+](=O)[O-])cc1NC(=O)C(C)N1CCCC1 (stereo not given),36.1%,33.0%,14.6%,3.5%
COc1ccc(CNC(=O)[C@H](NC(=O)C2CCN(C(=O)[C@@H](N)CCSC)CC2)C(C)C)cc1,-1.9%,36.0%,4.9%,8.4%
Cc1ccccc1N1C(=O)NC(=O)/C(=C\c2ccc3c(c2)CCCN3Cc2ccccc2)C1=O,1.5%,2.3%,-14.9%,2.5%
CCOC(=O)C1=C(C)NC2=C(C(=O)CCC2)C1c1ccsc1 (stereo not given),9.7%,-12.5%,nt,nt
CC(NC(=S)NC1CCCCC1)c1ccccc1 (stereo not given),37.9%,?,9.2%,7.2%
CCOC(=O)N1CCN(C(=O)CSc2nc3c([nH]c4ccccc43)c(=O)n2CCOC)CC1,11.7µM*,?,-2.7%,0.3%
COc1ccccc1N1CCN(/N=C/c2ccc([N+](=O)[O-])cc2)CC1,10.4µM*,33.9%,-10.8%,18.0%
COCCNC(=O)C1CC(=O)N(C2CCCCC2)C1 (stereo not given),-1.4%,24.1%,-0.2%,-4.8%
Cn1c2ccccc2c(=O)c2ccc(-c3ccc4c(c3)OCO4)cc21,9.28µM*,55.6%,-1.4%,-7.4%
Cc1ccc(C(=O)NCC(=O)OCC(=O)Nc2ncc(C(F)(F)F)cc2Cl)cc1,34.1%,13.9%,16.0%,-27.4%
COC(=O)C1=C(C)N(Cc2ccccc2)C(=NCc2cc(OC)c(OC)c(OC)c2)N[C@H]1c1ccc(Br)cc1,29.1%,-2.0%,0.0%,2.8%
CCc1cc(=O)oc2cc(C)cc(OCC(=O)NC(Cc3c[nH]c4ccc(O)cc34)C(=O)O)c12 (stereo not given),-25.2%,-9.2%,-5.8%,1.1%
COC(=O)c1cc2n3ccccc3c(C)c(-c3ccccc3)c-2c1C(=O)OC,9.28µM*,nt,-13.8%,6.3%
COc1ccc(/C=C/C(=O)NNc2cc(=O)n(C)c(=O)n2C)cc1OC,-14.6%,-8.0%,27.9%,0.0%
CC(=O)NC(c1ccc(Cl)cc1)c1ccc2cccnc2c1O (stereo not given),nt,nt,-19.4%,nt
COC(=O)C1=CN(c2ccc(OC)cc2)C=C(C(=O)OC)C1c1ccc(C)c([N+](=O)[O-])c1,19.7%,13.1µM*,-19.2%,12.1%
Cc1sc(NC(=O)CSc2nnc(-c3ccc(F)cc3)o2)c(C#N)c1C,9.28µM*,-13.2%,9.9%,-0.6%
CC(C)CC(=O)Nc1ccc(-c2cn3ccsc3n2)cc1,13.1µM*,73.8%,-22.9%,-7.0%
CS(=O)(=O)c1ccc2nc(NC(=O)c3ccc(N4C(=O)CCC4=O)cc3)sc2c1,16.5%,-1.2%,26.0%,-1.3%
O=c1c2ccccc2nc(CSc2ncnc3nc[nH]c23)n1-c1ccc(Cl)c(Cl)c1,1.3%,?,-6.4%,-0.4%
SMILES,Pf growth 96h,Pf growth 48h,AMA1 RON2 block,SARS PLpro yeast
CCN(CC)S(=O)(=O)c1ccc(N2CCOCC2)c(NC(=O)C2CCCO2)c1 (stereo not given),8.28µM*,?,-0.4%,0.9%
CCN(CC)CCCN1C(=O)C(=O)/C(=C(/O)c2ccc(C)cc2)C1c1ccccn1 (stereo not given),3.29µM*,6.3%,20.9%,nt
Cc1cccc(Nc2nc(C)cc(C)n2)c1,?,?,-0.1%,-5.9%
O=C(NCC1CCCO1)c1onc(CSc2cccc(Cl)c2)c1C(=O)O (stereo not given),32.3%,2.9%,2.1%,-4.6%
COC(=O)Nc1ccc(S(=O)(=O)NCc2ccccn2)cc1,?,-19.0%,22.9%,-3.1%
Cn1c2ccccc2c(=O)c2ccc(C#Cc3ccccn3)cc21,10.4µM*,?,-13.7%,-10.2%
COc1ccccc1N(C(C)=O)C1=C(Cl)C(=O)c2ccccc2C1=O,nt,nt,12.6µM*,nt
O=C(CNC(=O)C1CCCCC1)OCn1nnc2ccccc2c1=O,-8.9%,2.5%,-0.5%,-0.9%
O=C(Nc1ccncc1)C1CCN(S(=O)(=O)c2ccc(Cl)c(C(F)(F)F)c2)CC1,11.7µM*,?,-3.7%,0.8%
C=C(C)Cn1cnc2c(oc3nc4c(cc32)CCCC4)c1=O,11.7µM*,139.9%,1.8%,-0.8%
O=C(CN(C(=O)c1csnn1)c1ccccc1Cl)NCCc1ccccc1,11.5%,5.4%,4.3%,-1.3%
COc1ccc2nc(S(=O)Cc3ncc(C)c(OC)c3C)[nH]c2c1 (stereo not given),3.29µM*,11.7µM*,38.7%,3.4%
COCCCNC(=O)C1CC(=O)N(C2CCCC2)C1 (stereo not given),10.4µM*,2.0%,-0.3%,-8.6%
CCc1nonc1NC(=O)COc1ccc(Cl)c(C)c1,4.15µM*,?,4.2%,-1.0%
Nc1ccccc1C(=O)N1CCC(O)(c2ccc(Cl)cc2)CC1,239.9%,108.8%,-2.3%,2.1%
COCCN(CC(=O)Nc1ccccc1C(F)(F)F)C(=O)/C=C/c1cc(Cl)c2c(c1)OCO2,?,?,-1.5%,-4.3%
CCOC(=O)c1ccc(NC(=O)CC2C(=O)N(c3ccc(F)cc3)C(=O)N2CCC(C)C)cc1 (stereo not given),5.86µM*,nt,-14.9%,-21.4%
CCn1ncc(C2=NOC(C(=O)Nc3cnn(C45CC6CC(CC(C6)C4)C5)c3)C2)c1C (stereo not given),0.0%,5.86µM*,6.8%,5.6%
COc1cc(C(=O)Nc2ccc(C(=O)O)cc2)ccc1OC(C)=O,2.33µM*,20.5%,-10.3%,-0.4%
CC(=O)SC1CC(=O)N(c2c(C)cccc2C)C1=O (stereo not given),13.1%,1.85µM*,-2.3%,-0.8%
CC(OC(=O)c1ccc(S(=O)(=O)N(C)c2ccccc2)cc1)C(=O)NCCC1=CCCCC1 (stereo not given),-8.1%,1.3%,-2.8%[11.6 µM],11.8%
CCN1/C(=C/C(C)=O)Sc2ccc(OC)cc21,?,8.3%,1.5%,-13.3%
C=Cn1cc[n+](CC(=O)c2ccc(Br)cc2)c1,6.57µM*,?,-2.9%,-2.3%
CN(CCO)c1cc(N2CCCCC2)c2nonc2c1[N+](=O)[O-],?,-3.7%,1.78µM*,1.5%
OCC1OC([S-])[C@H](O)C(O)C1O.[Au+] (stereo not given in full),4.78µM*,-21.6%,nt,nt
